Source: PubChem (National Center for Advancing Translational Sciences (NCATS))
TDP1 block – qHTS Assay for Inhibitors of Tyrosyl-DNA Phosphodiesterase (TDP1); Tyrosyl-DNA phosphodiesterase 1 (Homo sapiens), Q9NUW8; recombinant TDP1, AlphaScreen DNA substrate cleavage; Potency, µM (top dose mostly 130 µM), actives largely listed as inhibitors; 0.28% of 350,000 active; AID 485290, 2010; further: nearly all actives have a fitted effect of over 40% in size
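Compounds were preincubated with Tdp1 (1 nM final) for 15 min at room temperature before substrate (15 nM final) started a 5 min reaction; beads (10 ug/ml final) were then added for 10 min before AlphaScreen detection.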
PLK1 PBD inh – qHTS for Inhibitors of PLK1-PDB (polo-like kinase 1 - polo-box domain): Primary Screen | Serine/threonine-protein kinase PLK1 (Homo sapiens), P53350 | Plk1 PBD binding of FITC phosphopeptide, fluorescence polarization | Potency, µM, usual class: inhibitors | 2.8% of 360,000 active | AID 720504, 2013; further: series mostly up to about 57 µM; nearly all actives have a fitted effect of over 65% in size
GCN5L2 inh – qHTS Assay for Inhibitors of GCN5L2. GCN5L2 HAT assay, ThioGlo1 CoA-SH fluorescence. 0.21% of 390,000 active. Histone acetyltransferase KAT2A (Homo sapiens), Q92830. Potency, µM (titrated, usually from 58.9 µM), most hits filed as inhibitors
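GCN5L2 (20nM final) in 50mM HEPES, 0.1mM EDTA pH 7.5, 0.01% Tween-20 was preincubated 15 min at room temperature with compound, then given ThioGlo1 (50uM), H3(1-25) peptide (75uM) and acetyl-CoA (70uM); CoA-thiol fluorescence (Ex340/Em540) was read at 0 and 20 min.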
VDR inh – Inhibitors of the vitamin D receptor (VDR): qHTS. VDR-SRC2-3 peptide fluorescence polarization, 2 h. Potency, µM, actives largely listed as inhibitors. 0.93% of 400,000 active. AID 504847, 2011
Target sequence (P11473 whole entry, looked up): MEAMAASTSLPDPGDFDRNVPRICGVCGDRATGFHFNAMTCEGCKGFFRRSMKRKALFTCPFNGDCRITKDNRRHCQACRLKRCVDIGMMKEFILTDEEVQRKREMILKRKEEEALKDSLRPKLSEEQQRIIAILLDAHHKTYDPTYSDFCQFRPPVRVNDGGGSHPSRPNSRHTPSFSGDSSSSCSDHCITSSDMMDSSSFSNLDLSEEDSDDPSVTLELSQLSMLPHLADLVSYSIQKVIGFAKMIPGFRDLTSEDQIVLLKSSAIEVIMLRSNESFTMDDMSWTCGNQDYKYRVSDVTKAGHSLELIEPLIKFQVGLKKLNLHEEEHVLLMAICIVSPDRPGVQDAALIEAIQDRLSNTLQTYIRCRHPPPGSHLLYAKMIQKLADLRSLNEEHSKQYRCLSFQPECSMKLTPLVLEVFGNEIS
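Measured by FP: displacement of SRC2-3 coactivator peptide from VDR by library compounds, following a two-hour ambient incubation.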
DT40 TDP1 CPT – qHTS for Inhibitors of human tyrosyl-DNA phosphodiesterase 1 (TDP1): qHTS in cells in presence of CPT; chicken DT40 Tdp1-/-;hTDP1 cells + 20 nM CPT, ATP luminescence, 48 h; Potency, µM (doses to about 46.2 µM), most hits filed as inhibitors; 12% of 420,000 active; further: nearly all actives have a fitted effect of over 55% in size
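Cell growth measured by CellTiter-Glo luminescence after a minimum 48 h, 37 C compound exposure with 20 nM CPT in Tdp1-knockout DT40 cells stably expressing hTDP1, seeded 400/well; qHTS titration format.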
TDP1 cell noCPT – qHTS for Inhibitors of human tyrosyl-DNA phosphodiesterase 1 (TDP1): qHTS in cells in absence of CPT; 15% of 420,000 active; DT40 Tdp1-/- hTDP1 cells, no CPT, ATP luminescence, 48 h; Potency, µM (top dose mostly 46.2 µM), actives largely listed as inhibitors; AID 686978, 2013; further: nearly all actives have a fitted effect of over 55% in size
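Stably hTDP1-transfected Tdp1-null chicken DT40 cells were treated with library compounds minus camptothecin and grown for at least 48 hr at 37 °C, after which cellular ATP was quantified by luminescence.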
A number is an active result; i = inactive; ? = inconclusive; nt = no result given; [ ] = remark or other dose. Hits are enriched below; roughly 18% of the tested compounds scored in any of these assays. The call rests on the fitted dose curve; in most records, active means well fitted curve in the direction sought with a large enough effect; inconclusive means small, poorly fitted or top-dose-only effect, or another doubt; inactive means no such curve, though single readings can be large; an effect the other way counts as inactive or inconclusive.

SMILES | TDP1 block | PLK1 PBD inh | GCN5L2 inh | VDR inh | DT40 TDP1 CPT | TDP1 cell noCPT
O=C(CSc1c2c(nc3ccc(Cl)cc13)CCCC2)NCc1ccccc1Cl | i | nt | i | i | 14.6µM | 23.1µM
Cc1ccc(-c2nnc(Nc3ccc(F)cc3)c3ccccc23)cc1S(=O)(=O)NC(C)C | nt | nt | i | i | ? | 9.2µM
CC(=O)Nc1nc(SCC(=O)NCc2ccc(F)cc2)[nH]c(=O)c1NC(=O)c1cccs1 | i | i | ? | i | i | i
CSc1nc(SCCO)c2sc3nc(-c4ccco4)c4c(c3c2n1)CC(C)(C)OC4 | nt | i | 13µM | i | ? | ?
Cc1occc1C(=O)NCCCCNC(=O)c1ccoc1C | i | i | i | i | i | i
COc1ccc(OC)c(C(C[N+](=O)[O-])c2c(C)cc3ccccn23)c1 (stereo not given) | i[0.0935 µM] | i | i | i | 2.1µM | 2.9µM
Cc1cccc(NC(=O)CCCCCN2C(=O)[C@@H]3Cc4ccccc4CN3C2=O)c1 | i | i | i | i | i | ?
CCNC(=O)C(=O)N/N=C/c1cc([N+](=O)[O-])ccc1O | i | i | i | i | 15µM | ?
Cc1cccc(OC(C)C(=O)Nc2ccc3c(c2)OCCO3)c1 (stereo not given) | nt | ? | nt | i | i | i
COc1cc(-c2[nH]ncc2CN(C)Cc2nonc2C)cc(OC)c1OC | nt | i | i | i | ? | 16.4µM
COc1ccc(C(=O)CSc2nnc(Cn3cnc4ccccc43)o2)cc1 | i | i | i | i | 8.2µM | 16.4µM
Cc1ccc(-c2cc(-c3c(C)nn(C)c(=O)c3N)[nH]n2)cc1 | i | i | i | i | 16µM | 9.2µM
COc1ccc(NC(=O)NNC(=O)c2cc(C3CC3)nc3ccccc23)c(OC)c1 | i | i | i | i | i | i
CCc1nn(CC(=O)Nc2cccc(C(C)=O)c2)c(=O)c2cc3sccc3n12 | i | nt | i | i | 18.4µM | ?
CC1=Nc2ccccc2/C1=C\c1nc(-c2ccccc2)oc1O | i | i | i | i | i | i
C=C1C(=O)[C@]23C[C@H]1CCC2[C@@]1(C)C(C[C@@H]3O)[C@](C)(C(=O)OC)CC[C@@H]1OC(C)=O (stereo not given in full) | nt | 10.6µM | nt | nt | 0.82µM | 0.92µM
CN1CCN(c2ncnc3c2ncn3[C@H]2CN(Cc3ccc(-c4ccccc4)cc3)C[C@@H](CO)O2)CC1 | nt | i | nt | nt | ? | ?
CCOC(=O)c1c(NC(=O)Cn2cnc([N+](=O)[O-])n2)sc(C)c1C | i | 24µM | i | i | i | ?
O=C(Cc1cccc(NC(=O)C2CCCN(C(=O)C3CCC3)C2)c1)Nc1cccc(C(=O)N2CCCC2)c1 (stereo not given) | i | i | i | i | i | i
CCCCN(C)S(=O)(=O)c1cc(Br)cc2c1N(C(=O)C1CC1)CC2 | i | i | i | i | 8.2µM | 3.7µM
O=C(COc1ccccc1F)Nc1ccccc1OCc1cc(=O)n2ccccc2n1 | i | nt | i | i | i | i
COc1cc(/C=C/C(=O)c2ccc(C)c([N+](=O)[O-])c2)cc(OC)c1O | i | i | i | ? | 16µM | 15µM
CSc1ccc(CNC(=O)C(C)n2nc(C)c3c(C)n(-c4ccccc4)nc3c2=O)cc1 (stereo not given) | i | 21µM | i | i | ? | i
Cc1ccc2nsnc2c1NC(=O)CCl | i | i | i | i | ? | 20.6µM
CCC(=O)N1CCN(c2ccccc2NC(=O)COc2ccccc2Cl)CC1 | i | i | i | i | 23µM | ?
SMILES | TDP1 block | PLK1 PBD inh | GCN5L2 inh | VDR inh | DT40 TDP1 CPT | TDP1 cell noCPT
COC(=O)c1ccc(N2NC(=O)/C(=C/c3ccc(-c4ccc(Cl)c(C(=O)O)c4)o3)C2=O)cc1 | nt | 17µM | i | 79µM | i | i
CCc1nnc(SCC(=O)Nc2cccc(C(F)(F)F)c2)c2cc3oc(C)cc3n12 | i | nt | i | i | ? | ?
O=C(COC(=O)c1ccc(Br)o1)Nc1ccc(N2CCOCC2)cc1 | i | i | i | i | i | i
Cc1nn(-c2ccccc2)c(Cl)c1CN(C(=O)CCl)c1cccc2ccccc12 | i | i | i | i | 5.8µM | 6.5µM
C/C(CC(C)C)=N/Nc1ccc([N+](=O)[O-])cc1[N+](=O)[O-] | i | i | i | ? | ? | ?
Cc1ccc(C(=O)N2CCN(c3ccc(NC(=O)COc4ccccc4C)cc3)CC2)cc1 | i | i | i | i | 4.1µM | 5.2µM
Cc1cccc(C(=O)Nc2ccc3nc(SCCOc4ccccc4)sc3c2)c1 | i | nt | i | i | ? | ?
CCN(C(=O)c1cc2c(=O)[nH]c3ccc(C)cc3c2s1)c1ccccc1C | nt | i | i | i | 2.6µM | 2.9µM
CCN(CC)c1ccc(NC(=O)c2cnc3ccccn3c2=O)c(C)c1 | i | i | i | i | ? | ?
CCOc1ccc(C(=O)COC(=O)c2c(-c3ccccc3)noc2C)cc1 | nt | i | i | i | ? | 21µM
CCCCc1ccc2nc(NC(=O)OC)[nH]c2c1 | i[21 µM] | nt | i | i | 0.0718µM | 0.057µM
COc1ccc(C(=O)Nc2ccccc2Cc2ccccc2)c(OC)c1 | i | i | i | i | 18µM | ?
Cc1ccc(S(=O)(=O)N(C)C)cc1NS(=O)(=O)c1ccc(Cl)s1 | i | i | i | i | i | i
O=C(COc1ccccc1C(=O)Nc1ccccc1)Nc1ccc2ccccc2c1 | nt | nt | nt | nt | ? | 20µM
NCCCC[C@H]1NC(=O)[C@H](CCC(=O)O)NC(=O)c2cc([N+](=O)[O-])cc(I)c2OCC[C@@H](C(N)=O)NC1=O | i | 7.5µM | i | ? | i | i
C=C(C)Cn1c2ccc(NC(=O)NCCc3ccccc3)cc2c(=O)n1C | nt | ? | nt | nt | i | i
CC1(C(=O)Nc2ccccc2)Cc2c(-c3ccc4c(c3)OCO4)ccnc2O1 (stereo not given) | nt | i | nt | nt | ? | i
COc1cccc(OC)c1OCCCN1CCC(Cc2ccccc2)CC1 | i | i | i | i | ? | ?
Cc1ccc(C)c(S(=O)(=O)NCC(c2ccco2)S(=O)(=O)c2ccc(F)cc2)c1 (stereo not given) | i | nt | i | i | 1.3µM | 1.2µM
CCc1cccc(NC(=O)CCS(=O)(=O)c2ccc(Br)cc2)c1 | nt | 13µM | i | 79µM | 23µM | 29µM
c1ccc2c(c1)CCN(c1nc(CN3CCOCC3)nc3sc4c(c13)CCCC4)C2 | i | i | i | i | 23µM | 16µM
